# Source: ChEMBL document CHEMBL1157539, “Thousands of chemical starting points for antimalarial lead identification” (Nature, 2010)
# Several values for one entry are separate records, joined by “and”; a condition that tells them apart may be missing. Equal values may be shown once.
# Tested on: Plasmodium falciparum
# Experiment: GSK_TCMDC: Inhibition of Plasmodium falciparum 3D7 in whole red blood cells, using parasite LDH activity as an index of growth. Test compounds present at 2uM
# Type: functional
row,Compound,Inhibition [%]
1,NC1=NC(c2ccccc2)(c2ccccc2)C(=O)N1Cc1ccc(-c2cccnc2)cc1.O=CO,99
2,Cc1cc(F)ccc1Oc1nc(Nc2ccc(N3CCOCC3)c(F)c2)nc2c1S(=O)(=O)CCC2.Cl,96
3,O=C(NC1CC1)c1ccc(N2CCC(Cc3ccccc3)CC2)nc1.O=C(O)C(F)(F)F,95
4,Cc1ccc(S(=O)(=O)N(CCCN2CCN(C)CC2)Cc2csc(-c3ccc(CNCc4ccccc4)cc3)n2)cc1.O=C(O)C(F)(F)F,97
5,CCC1CCCCN1S(=O)(=O)c1ccc(OC)c(N2CCN(C(=O)C(Cl)(Cl)Cl)CC2)c1 (stereo not given),89
6,COc1ccc(CCNCCCCCNCCCc2ccc(Cl)cc2)cc1OC.Cl,100
7,O=C(COc1ccccc1)NC1CCN(c2ccnc3cc(Cl)ccc23)C1.O=C(O)C(F)(F)F (stereo not given),100
8,CC(NC(=O)c1ccc(O)c(-c2ccc(Cl)c(Cl)c2)c1)C(=O)NCCN1CCCC1 (stereo not given),99
9,CCO[C@H]1CN[C@H](C#Cc2cc3c(Nc4ccc(OCc5cccc(F)c5)c(Cl)c4)ncnc3s2)C1.O=C(O)C(F)(F)F,100
10,O=C(Nc1ccc(-c2ccc(-c3nc4cc(C(F)(F)F)ccc4[nH]3)s2)cc1)c1c[nH]cn1,92
11,O=C(NC1CC1)c1cnc(N2CCN(Cc3c(F)cccc3Cl)CC2)c(Cl)c1.O=C(O)C(F)(F)F,93
12,O=C(Nc1ccc(-c2cccc(-c3nc4ccccc4[nH]3)c2)cc1)Nc1ccc2c(c1)OCO2,100
13,O=C(Nc1ccc([N+](=O)[O-])cc1)c1nn(-c2ccccc2)cc1/N=C/c1cccc(O)c1,98
14,N#Cc1cccc(COC(=O)C2=C(COc3ccccc3Cl)NC(=O)NC2c2c[nH]c3cnccc23)c1 (stereo not given),99
15,COc1ccc2cc(CNCCCCCCNCc3ccc4cc(OC)ccc4c3)ccc2c1.CS(=O)(=O)O,100
16,CC1(C)[C@H]2CC[C@@H](CNc3nc(NCCc4c[nH]cn4)nc(Nc4ccc5c(c4)OCO5)n3)[C@@H]1C2,100
17,CC[C@@H]([C@@H](CC(C)C)C(=O)N[C@@H](CCCCNC(=O)OCc1ccccc1)C(=O)Nc1ccccn1)N(O)C=O,98
18,O=C(Nc1ccc(OCc2ccccc2)cc1)c1nc2ccccc2nc1Cl,96
19,CCC[C@@H]([C@@H](CC1CCCCC1)C(=O)NC(C(=O)Nc1nccs1)C(CC)c1ccccc1)N(O)C=O (stereo not given in full),89
20,Cc1ccc(CCC(C)NCC(O)c2cccc(Cl)c2)cc1 (stereo not given),97
21,C=C[C@]1(C)C[C@@H](OC(=O)NC(=O)C2CCN(C(=O)CSc3ccccc3)CC2)[C@]2(C)[C@H](C)CC[C@]3(CCC(=O)[C@H]32)[C@@H](C)[C@@H]1O,93
22,O=S(=O)(c1ccc2cc[nH]c2c1)N1CCC[C@@H]1CCN1CCC(c2c[nH]c3cnccc23)CC1,95
23,O=C(Nc1ccc(Cl)cc1)c1cccc(CN2CCCN(Cc3cccc(O)c3)CC2)c1.O=C(O)C(F)(F)F,98
24,CC(O)C1CCCCN1C(=O)c1cccc(-c2ccc(-c3nc4cc(F)ccc4[nH]3)cc2)c1 (stereo not given),100
25,Cc1noc(C)c1-c1ccc2c(Nc3ccccc3C(C)(C)C)c(C(=O)NC3CCCC3)cnc2c1.Cl,93
26,Cc1cc(N[C@@H](Cc2ccccc2)C(=O)NCc2cccs2)nc(NCC2CCCCC2)n1.O=C(O)C(F)(F)F,100

# Tested on: Plasmodium falciparum
# Experiment: GSK_TCMDC: Inhibition of Plasmodium falciparum Dd2 in whole red blood cells, using parasite LDH activity as an index of growth. Test compounds present at 2uM
# Type: functional
row,Compound,Inhibition
1,FC(F)(F)c1cnc(Sc2nnc(-c3ccco3)o2)c(Cl)c1,97%
2,O=C(/C=C/c1ccc(Cl)c(Cl)c1)NCCCCCN1CCC(c2n[nH]c(-c3ccccc3)c2Br)CC1,23%
3,Cc1cc(N[C@@H](CC(C)C)C(=O)NC2CCCC2)nc(NCC2CCCCC2)n1.O=C(O)C(F)(F)F,88%
4,Cc1[nH]c(C)c(-c2ccc(Oc3ccc(OC(F)(F)F)cc3)cc2)c(=O)c1Br,97% and 95%
5,CCC[C@@H](/C=N/N(C)C(=O)OC(C)(C)C)NC(=O)[C@H](CC(C)C)NC(=O)c1cc2cccc(OC)c2o1,61%
6,CCN(CC)CCOC(=O)c1ccc(NC(=O)c2cn(-c3ccccc3)nc2-c2cccs2)cc1.Cl,59%
7,O=[N+]([O-])c1ccc(Nc2nc(N/N=C/c3cccc(O)c3)nc(N3CCCC3)n2)cc1,9%
8,Cn1nccc1C(=O)NCCNCc1cccc(-c2cccc(-c3nc4cc(C(F)(F)F)ccc4[nH]3)c2)c1.O=C(O)C(F)(F)F,99%
9,CCN1CCN(c2ccc(NC(=O)c3cc4c(C)nn(-c5ccccc5)c4s3)cc2C)CC1,81%
10,Br.CCc1ccccc1OCCCON1C(=N)N=C(N)NC1(C)C,97%
11,Cc1ccc(Nc2nccc(N(C)c3ccc4c(c3)nc(NC(=O)Cc3ccc(Cl)c(Cl)c3)n4C)n2)cc1S(N)(=O)=O.O=C(O)C(F)(F)F,60%
12,CC(Cc1ccc(NC(=O)c2ccc(CNCCc3ccccc3)cc2)cc1)NCCc1cccc(Cl)c1.Cl (stereo not given),99%
13,O=C(NC1CCN(c2ccc(F)cc2[N+](=O)[O-])CC1)c1cccs1,91%
14,NC1=NC(c2ccccc2)(c2ccccc2)C(=O)N1Cc1ccc(-c2cccnc2)cc1.O=CO,94%
15,Cc1cc(F)ccc1Oc1nc(Nc2ccc(N3CCOCC3)c(F)c2)nc2c1S(=O)(=O)CCC2.Cl,98%
16,O=C(NC1CC1)c1ccc(N2CCC(Cc3ccccc3)CC2)nc1.O=C(O)C(F)(F)F,92%
17,Cc1ccc(S(=O)(=O)N(CCCN2CCN(C)CC2)Cc2csc(-c3ccc(CNCc4ccccc4)cc3)n2)cc1.O=C(O)C(F)(F)F,90%
18,CCC1CCCCN1S(=O)(=O)c1ccc(OC)c(N2CCN(C(=O)C(Cl)(Cl)Cl)CC2)c1 (stereo not given),29%
19,COc1ccc(CCNCCCCCNCCCc2ccc(Cl)cc2)cc1OC.Cl,2%
20,O=C(COc1ccccc1)NC1CCN(c2ccnc3cc(Cl)ccc23)C1.O=C(O)C(F)(F)F (stereo not given),35%

row,Compound,Inhibition
1,CC(NC(=O)c1ccc(O)c(-c2ccc(Cl)c(Cl)c2)c1)C(=O)NCCN1CCCC1 (stereo not given),9%
2,CCO[C@H]1CN[C@H](C#Cc2cc3c(Nc4ccc(OCc5cccc(F)c5)c(Cl)c4)ncnc3s2)C1.O=C(O)C(F)(F)F,37%
3,O=C(Nc1ccc(-c2ccc(-c3nc4cc(C(F)(F)F)ccc4[nH]3)s2)cc1)c1c[nH]cn1,61%
4,O=C(NC1CC1)c1cnc(N2CCN(Cc3c(F)cccc3Cl)CC2)c(Cl)c1.O=C(O)C(F)(F)F,93%
5,O=C(Nc1ccc(-c2cccc(-c3nc4ccccc4[nH]3)c2)cc1)Nc1ccc2c(c1)OCO2,65%
6,O=C(Nc1ccc([N+](=O)[O-])cc1)c1nn(-c2ccccc2)cc1/N=C/c1cccc(O)c1,37%
7,N#Cc1cccc(COC(=O)C2=C(COc3ccccc3Cl)NC(=O)NC2c2c[nH]c3cnccc23)c1 (stereo not given),0%
8,COc1ccc2cc(CNCCCCCCNCc3ccc4cc(OC)ccc4c3)ccc2c1.CS(=O)(=O)O,92%
9,CC1(C)[C@H]2CC[C@@H](CNc3nc(NCCc4c[nH]cn4)nc(Nc4ccc5c(c4)OCO5)n3)[C@@H]1C2,88%
10,CC[C@@H]([C@@H](CC(C)C)C(=O)N[C@@H](CCCCNC(=O)OCc1ccccc1)C(=O)Nc1ccccn1)N(O)C=O,99%
11,O=C(Nc1ccc(OCc2ccccc2)cc1)c1nc2ccccc2nc1Cl,95%
12,CCC[C@@H]([C@@H](CC1CCCCC1)C(=O)NC(C(=O)Nc1nccs1)C(CC)c1ccccc1)N(O)C=O (stereo not given in full),19%
13,Cc1ccc(CCC(C)NCC(O)c2cccc(Cl)c2)cc1 (stereo not given),97%
14,C=C[C@]1(C)C[C@@H](OC(=O)NC(=O)C2CCN(C(=O)CSc3ccccc3)CC2)[C@]2(C)[C@H](C)CC[C@]3(CCC(=O)[C@H]32)[C@@H](C)[C@@H]1O,74%
15,O=S(=O)(c1ccc2cc[nH]c2c1)N1CCC[C@@H]1CCN1CCC(c2c[nH]c3cnccc23)CC1,0%
16,O=C(Nc1ccc(Cl)cc1)c1cccc(CN2CCCN(Cc3cccc(O)c3)CC2)c1.O=C(O)C(F)(F)F,43%
17,CC(O)C1CCCCN1C(=O)c1cccc(-c2ccc(-c3nc4cc(F)ccc4[nH]3)cc2)c1 (stereo not given),99%
18,Cc1noc(C)c1-c1ccc2c(Nc3ccccc3C(C)(C)C)c(C(=O)NC3CCCC3)cnc2c1.Cl,79%
19,Cc1cc(N[C@@H](Cc2ccccc2)C(=O)NCc2cccs2)nc(NCC2CCCCC2)n1.O=C(O)C(F)(F)F,92%
